In PubChem BioAssay (NCATS) one finds Potency data, which are given here for eleven molecules.

This experiment is described as follows: qHTS assay to identify small molecule inhibitors of chordoma cells - UCH-1 (AID 1259355). Also: nearly all actives have a fitted effect of over 55% in size. As to Potency: series mostly up to about 46 µM. The gist of the method: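 800 cells/well, overnight attach; compounds pinned at 15 concs, then auranofin/camptothecin/doxorubicin/rubitecan/topotecan combo added; 48hr 37 C, 5% CO2; CellTiter-Glo, 30min RT, luminescence.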

Molecules are shown by their SMILES. Inconclusive results are not listed. A call without a number means that no potency is given here. Calls of active or inactive are those of the source. Calls follow the shape of the dose curve; as a rule, active = well fitted cell-killing curve with a large enough effect; inconclusive = small, poorly fitted or top-dose-only effect, or effect the other way; inactive = no such curve, though single readings can be large or run the other way.
Potency is read from the fitted curve at half-maximal effect.

For `Oc1cccc[c]1[Hg][Cl]`, the Potency was 15.8 µM [with auranofin plus four topoisomerase inhibitors] (active).

For the molecule `CCCC(=O)OC(C(Cl)(Cl)Cl)P(=O)(OC)OC` (stereo unspecified), the Potency entry is “inactive”.

Consider `C#CCN1CC(=O)N(COC(=O)C2C(C=C(C)C)C2(C)C)C1=O` (stereo unspecified), for which the Potency result was “inactive”.

`CC(C)CCON=O`: the Potency entry was “inactive”.

Regarding `c1ccc(C2(N3CCCC3)CCCCC2)cc1`, the Potency entry is “inactive”.

Take `CCN1C[C@]2(COC)[C@H](O)C[C@H](OC)[C@@]34[C@@H]5C[C@@]6(O)[C@H](OC(=O)c7ccccc7)[C@@H]5[C@@](OC(C)=O)([C@@H]([C@H](OC)[C@H]23)[C@@H]14)[C@@H](O)[C@@H]6OC`: the Potency entry is “inactive”.

`C[C@]12CC[C@H]3[C@@H](CCC4=C(O)C(=O)CC[C@@H]43)[C@@H]1CC[C@@H]2OC(=O)CCC1CCCC1`: the Potency result is “inactive”.

Consider `CCC(C)(S(=O)(=O)CC)S(=O)(=O)CC`, for which the Potency result is “inactive”.

Regarding `O=C(CS(=O)C(c1ccccc1)c1ccccc1)NO` (stereo unspecified), the Potency result was “inactive”.

For the molecule `CN[C@H]1C[C@@H](N)[C@H](O)[C@@H](O[C@@H]2O[C@H](CO)[C@H](O)[C@@H]3OC4(O[C@H]23)O[C@H](C(N)CO)[C@H](O)[C@H](O)[C@H]4O)[C@@H]1O` (stereo partly specified), the Potency result was “inactive”.

`CO[C@H]1[C@@H](O)C[C@H](O[C@H]2[C@@H](O)C[C@H](O[C@H]3[C@@H](O)C[C@H](O[C@H]4CC[C@@]5(C)[C@H](CC[C@@H]6[C@@H]5C[C@@H](O)[C@]5(C)[C@@H](C7=CC(=O)OC7)CC[C@]65O)C4)O[C@@H]3C)O[C@@H]2C)O[C@@H]1C`: the Potency is 0.355 µM [with auranofin plus four topoisomerase inhibitors] (active).
